From the supplement of paper PMC10849652
Of roughly 7,900 targets only a part is listed; those with a hit were picked by preference. About 0.6% of all pairs of compound and target were hits. A number with no mark means an inactive call.

Chain of UniProt Q16850 (Q16850 whole entry, looked up): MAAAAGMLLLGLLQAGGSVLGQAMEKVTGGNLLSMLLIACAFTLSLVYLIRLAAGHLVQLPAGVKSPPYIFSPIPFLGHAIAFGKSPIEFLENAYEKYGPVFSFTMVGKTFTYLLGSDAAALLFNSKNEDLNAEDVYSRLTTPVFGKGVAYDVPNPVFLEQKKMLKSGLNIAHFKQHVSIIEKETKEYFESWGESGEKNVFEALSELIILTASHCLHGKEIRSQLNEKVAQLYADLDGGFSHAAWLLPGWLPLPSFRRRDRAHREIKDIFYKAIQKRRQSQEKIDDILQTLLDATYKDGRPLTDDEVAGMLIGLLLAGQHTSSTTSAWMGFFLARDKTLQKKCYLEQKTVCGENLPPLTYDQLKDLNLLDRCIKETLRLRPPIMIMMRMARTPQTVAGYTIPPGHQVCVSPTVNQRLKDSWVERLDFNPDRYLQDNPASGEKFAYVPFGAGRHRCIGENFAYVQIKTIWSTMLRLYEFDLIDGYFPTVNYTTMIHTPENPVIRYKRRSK
Chain of UniProt P11182 (P11182 whole entry, looked up): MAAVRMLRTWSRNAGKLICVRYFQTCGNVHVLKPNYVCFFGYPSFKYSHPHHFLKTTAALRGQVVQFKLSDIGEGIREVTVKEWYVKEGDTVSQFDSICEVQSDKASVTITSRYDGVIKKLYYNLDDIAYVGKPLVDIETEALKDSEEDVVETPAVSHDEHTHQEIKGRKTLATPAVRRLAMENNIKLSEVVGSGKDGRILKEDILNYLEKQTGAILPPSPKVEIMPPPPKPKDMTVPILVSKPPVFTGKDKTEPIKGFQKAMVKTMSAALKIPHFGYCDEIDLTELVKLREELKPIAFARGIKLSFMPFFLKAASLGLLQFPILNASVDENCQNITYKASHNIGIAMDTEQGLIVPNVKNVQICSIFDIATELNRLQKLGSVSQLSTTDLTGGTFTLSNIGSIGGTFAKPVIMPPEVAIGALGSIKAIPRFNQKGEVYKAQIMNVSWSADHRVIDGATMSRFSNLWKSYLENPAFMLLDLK
Chain of UniProt Q01780 (Q01780 whole entry, looked up): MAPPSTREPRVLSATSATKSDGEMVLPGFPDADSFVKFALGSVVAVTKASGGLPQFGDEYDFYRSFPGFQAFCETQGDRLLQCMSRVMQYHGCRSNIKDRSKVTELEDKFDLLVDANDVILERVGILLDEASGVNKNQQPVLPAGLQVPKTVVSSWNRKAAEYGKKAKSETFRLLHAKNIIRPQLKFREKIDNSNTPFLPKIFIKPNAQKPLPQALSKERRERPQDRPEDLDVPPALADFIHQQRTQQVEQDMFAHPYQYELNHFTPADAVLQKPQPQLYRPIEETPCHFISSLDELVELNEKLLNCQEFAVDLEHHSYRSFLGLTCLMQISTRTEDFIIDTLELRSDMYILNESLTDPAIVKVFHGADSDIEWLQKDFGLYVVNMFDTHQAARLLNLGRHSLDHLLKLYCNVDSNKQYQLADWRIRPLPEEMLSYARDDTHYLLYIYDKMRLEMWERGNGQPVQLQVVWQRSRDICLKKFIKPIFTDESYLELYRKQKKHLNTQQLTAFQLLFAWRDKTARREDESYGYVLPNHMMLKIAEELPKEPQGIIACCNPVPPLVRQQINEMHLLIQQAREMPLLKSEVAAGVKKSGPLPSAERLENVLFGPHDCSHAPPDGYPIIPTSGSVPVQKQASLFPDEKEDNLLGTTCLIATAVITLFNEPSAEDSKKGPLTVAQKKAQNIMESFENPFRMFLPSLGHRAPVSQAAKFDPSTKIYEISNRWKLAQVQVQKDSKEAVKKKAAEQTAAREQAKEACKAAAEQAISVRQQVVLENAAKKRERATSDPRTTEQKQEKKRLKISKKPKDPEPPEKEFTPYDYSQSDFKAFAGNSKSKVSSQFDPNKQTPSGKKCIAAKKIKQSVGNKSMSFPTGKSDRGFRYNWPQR
Chain of UniProt P13498 (P13498 whole entry, looked up): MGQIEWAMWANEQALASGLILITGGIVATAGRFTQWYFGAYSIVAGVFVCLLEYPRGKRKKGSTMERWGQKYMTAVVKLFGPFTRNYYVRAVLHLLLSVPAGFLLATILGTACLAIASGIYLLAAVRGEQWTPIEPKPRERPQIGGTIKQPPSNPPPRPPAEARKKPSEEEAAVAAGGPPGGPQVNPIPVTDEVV
Chain of UniProt Q15075 (Q15075 whole entry, looked up): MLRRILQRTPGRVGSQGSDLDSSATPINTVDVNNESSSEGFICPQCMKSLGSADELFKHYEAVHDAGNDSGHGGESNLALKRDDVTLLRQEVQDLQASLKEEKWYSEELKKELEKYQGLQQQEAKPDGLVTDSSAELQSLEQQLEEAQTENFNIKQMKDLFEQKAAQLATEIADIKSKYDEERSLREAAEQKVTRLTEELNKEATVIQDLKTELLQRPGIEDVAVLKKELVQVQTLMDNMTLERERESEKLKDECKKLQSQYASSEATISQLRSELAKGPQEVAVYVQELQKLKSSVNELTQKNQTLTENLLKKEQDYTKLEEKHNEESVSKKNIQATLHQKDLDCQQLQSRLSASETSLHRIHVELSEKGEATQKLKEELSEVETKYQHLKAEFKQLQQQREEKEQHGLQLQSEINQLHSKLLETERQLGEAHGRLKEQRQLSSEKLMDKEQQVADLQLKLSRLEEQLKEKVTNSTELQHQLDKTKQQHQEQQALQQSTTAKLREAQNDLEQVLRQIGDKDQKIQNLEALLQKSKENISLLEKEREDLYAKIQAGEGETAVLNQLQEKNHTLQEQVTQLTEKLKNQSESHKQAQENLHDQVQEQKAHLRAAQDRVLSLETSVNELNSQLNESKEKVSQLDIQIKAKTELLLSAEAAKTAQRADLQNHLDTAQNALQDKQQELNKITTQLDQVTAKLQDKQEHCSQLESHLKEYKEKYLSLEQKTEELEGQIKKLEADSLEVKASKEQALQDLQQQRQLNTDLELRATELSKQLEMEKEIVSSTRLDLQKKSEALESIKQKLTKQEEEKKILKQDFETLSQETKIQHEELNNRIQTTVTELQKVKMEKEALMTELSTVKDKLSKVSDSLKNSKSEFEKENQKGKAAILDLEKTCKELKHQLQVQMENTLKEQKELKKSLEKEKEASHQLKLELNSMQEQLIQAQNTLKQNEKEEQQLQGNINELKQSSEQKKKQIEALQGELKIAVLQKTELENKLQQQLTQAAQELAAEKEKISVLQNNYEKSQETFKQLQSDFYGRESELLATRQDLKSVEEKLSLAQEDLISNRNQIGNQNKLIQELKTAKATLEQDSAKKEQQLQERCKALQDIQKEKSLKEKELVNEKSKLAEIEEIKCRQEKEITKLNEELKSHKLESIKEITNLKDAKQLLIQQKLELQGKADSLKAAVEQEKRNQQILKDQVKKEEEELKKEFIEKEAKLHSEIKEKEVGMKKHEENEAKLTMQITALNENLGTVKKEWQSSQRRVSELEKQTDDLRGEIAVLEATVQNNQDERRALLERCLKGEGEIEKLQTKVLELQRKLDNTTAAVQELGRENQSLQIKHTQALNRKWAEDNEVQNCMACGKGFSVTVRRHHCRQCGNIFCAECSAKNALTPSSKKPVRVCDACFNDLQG
Chain of UniProt Q13948 (Q13948 whole entry, looked up): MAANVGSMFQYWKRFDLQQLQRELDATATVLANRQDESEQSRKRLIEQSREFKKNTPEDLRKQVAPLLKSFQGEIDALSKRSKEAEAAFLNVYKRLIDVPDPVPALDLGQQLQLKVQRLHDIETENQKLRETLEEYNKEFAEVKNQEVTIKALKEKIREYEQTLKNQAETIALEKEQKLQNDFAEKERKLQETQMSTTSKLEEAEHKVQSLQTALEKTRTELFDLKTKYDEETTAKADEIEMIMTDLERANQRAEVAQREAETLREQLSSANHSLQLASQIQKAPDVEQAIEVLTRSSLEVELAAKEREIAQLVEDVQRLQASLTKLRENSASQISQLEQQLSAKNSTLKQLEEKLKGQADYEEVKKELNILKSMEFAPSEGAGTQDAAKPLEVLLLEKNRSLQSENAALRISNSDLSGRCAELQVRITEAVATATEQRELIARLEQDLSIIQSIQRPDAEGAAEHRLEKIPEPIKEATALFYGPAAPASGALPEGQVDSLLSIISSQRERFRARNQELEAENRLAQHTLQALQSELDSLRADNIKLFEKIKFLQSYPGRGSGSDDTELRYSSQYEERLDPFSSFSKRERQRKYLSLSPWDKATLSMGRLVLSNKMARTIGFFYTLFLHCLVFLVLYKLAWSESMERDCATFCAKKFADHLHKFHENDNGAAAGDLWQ
Chain of UniProt Q5QJE6 (Q5QJE6 whole entry, looked up): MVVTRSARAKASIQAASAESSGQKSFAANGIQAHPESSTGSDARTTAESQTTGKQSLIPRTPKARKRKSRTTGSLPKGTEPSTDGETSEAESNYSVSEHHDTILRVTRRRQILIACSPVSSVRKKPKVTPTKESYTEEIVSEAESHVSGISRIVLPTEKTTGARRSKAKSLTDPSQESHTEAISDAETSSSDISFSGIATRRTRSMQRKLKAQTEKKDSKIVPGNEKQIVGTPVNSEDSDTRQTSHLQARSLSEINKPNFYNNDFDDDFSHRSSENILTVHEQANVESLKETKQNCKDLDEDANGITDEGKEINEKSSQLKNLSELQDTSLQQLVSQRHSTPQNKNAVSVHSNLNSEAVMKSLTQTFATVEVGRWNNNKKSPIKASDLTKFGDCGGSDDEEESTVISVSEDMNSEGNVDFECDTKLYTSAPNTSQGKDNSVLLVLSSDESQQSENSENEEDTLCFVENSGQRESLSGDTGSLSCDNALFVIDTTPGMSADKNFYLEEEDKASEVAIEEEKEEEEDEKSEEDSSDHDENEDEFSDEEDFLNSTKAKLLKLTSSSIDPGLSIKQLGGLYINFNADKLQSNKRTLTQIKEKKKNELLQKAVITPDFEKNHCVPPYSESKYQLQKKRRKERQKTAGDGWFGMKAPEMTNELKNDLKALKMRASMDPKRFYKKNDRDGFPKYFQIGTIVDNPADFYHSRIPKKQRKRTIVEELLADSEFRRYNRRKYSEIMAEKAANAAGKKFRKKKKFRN

The targets below were run with Cc1cc(SCc2sc(-c3ccc(C(F)(F)F)cc3)nc2C)ccc1OCC(=O)O (assay: log2 fold change, soluble protein after heating vs DMSO (PISA); higher = thermal stabilisation; K562 cells, 10 uM, 30 min; active = over 0.2 and 3.5 SD of the protein, either way, in both replicates (recomputed)).
Summary of the method: (§1)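 K562 cells at 2×10^6 cells/mL were treated with 10 μM compound for 30 min. Aliquots were heated for 3 min across 48°C-58°C, pooled, and extracted in PBS with 0.5% NP-40 at 4°C; soluble protein was the supernatant after 21,000xg for 90 min. Soluble protein was quantified by TMTpro 16plex LC-MS/MS with channel sums equalised, and reported as log2 fold change in thermal stability against DMSO controls, with values from duplicates.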
In the case of ETNK1 (UniProt Q9HBU6), the log2 fold change is reported as 0.118. In the case of EIF4G1 isoform 8 (UniProt Q04637), the log2 fold change is reported as 0.149. DNAH5 (UniProt Q8TE73) was tested, and the log2 fold change was -0.052. Target EEA1 (UniProt Q15075) has a log2 fold change of -0.04. Work on DBT (UniProt P11182) yielded a log2 fold change of -0.042. FAM118A (UniProt Q9NWS6) showed a log2 fold change of 0.097. With CUX1 isoform 2 (UniProt Q13948) the log2 fold change was 0.002. DNAH11 (UniProt Q96DT5) gave a log2 fold change of -0.069. Target EXOSC10 (UniProt Q01780) has a log2 fold change of -0.138. For CYBA (UniProt P13498), the log2 fold change was 0.04. With FADS1, A0A0A0MR51 the log2 fold change was -0.007. FAM117A (UniProt Q9C073) showed a log2 fold change of 0.067. With EEF1AKNMT (UniProt Q8N6R0) the log2 fold change was 0.153. For CYP51A1 (UniProt Q16850), the log2 fold change was 0. With FAM83D (UniProt Q9H4H8) the log2 fold change was 0.08. DNTTIP2 (UniProt Q5QJE6) showed a log2 fold change of 0.052. In the case of EED, A0A5F9ZI63, the log2 fold change is reported as -0.013.

What follows are targets tested with Cc1ccc(-n2nc(C(C)(C)C)cc2NC(=O)Nc2ccc(OCCN3CCOCC3)c3ccccc23)cc1 [doramapimod] in the same assay as above.
Summary of the method: as §1
In the case of DOCK8 (UniProt Q8NF50), the log2 fold change is reported as -0.004. In the case of EEF1B2 (UniProt P24534), the log2 fold change is reported as -0.065. For CTSL (UniProt P07711), the log2 fold change was 0.018. With DNM2 (UniProt P50570) the log2 fold change was -0.039. With EIF2AK1 (UniProt Q9BQI3) the log2 fold change was 0.068. In the case of DIAPH1 (UniProt O60610), the log2 fold change is reported as 0.135. Work on DUS2 (UniProt Q9NX74) yielded a log2 fold change of -0.006. For ERCC2 (UniProt P18074), the log2 fold change was 0.031. In the case of DYNC1LI2 (UniProt O43237), the log2 fold change is reported as -0.121. With DYNC1I2 isoform 5 (UniProt Q13409) the log2 fold change was -0.011. With DIP2A (UniProt Q14689) the log2 fold change was 0.141. In the case of DMXL1 (UniProt Q9Y485), the log2 fold change is reported as 0.047. For DDOST (UniProt P39656), the log2 fold change was 0.005. Work on DHFR (UniProt P00374) yielded a log2 fold change of 0.179. CUX1 isoform 3 (UniProt P39880) was tested, and the log2 fold change was 0.019. DNAJB12 (UniProt Q9NXW2) was tested, and the log2 fold change was -0.034. CTSV (UniProt O60911) showed a log2 fold change of -0.005. Target EFCAB14 (UniProt O75071) has a log2 fold change of -0.01. Target EXOC5 (UniProt O00471) has a log2 fold change of 0.008. With DUS3L (UniProt Q96G46) the log2 fold change was 0.033. EFL1 (UniProt Q7Z2Z2) was tested, and the log2 fold change was -0.013. DYRK1A isoform 2 (UniProt Q13627) was tested, and the log2 fold change was 0.014. Work on FAF2 (UniProt Q96CS3) yielded a log2 fold change of 0.023. ETNK1 (UniProt Q9HBU6) showed a log2 fold change of 0.001. With EIF4G1 isoform 8 (UniProt Q04637) the log2 fold change was 0.032. In the case of DNAH5 (UniProt Q8TE73), the log2 fold change is reported as -0.031. Work on EEA1 (UniProt Q15075) yielded a log2 fold change of 0.002. Work on DBT (UniProt P11182) yielded a log2 fold change of 0.029. FAM118A (UniProt Q9NWS6) gave a log2 fold change of -0.02. CUX1 isoform 2 (UniProt Q13948) was tested, and the log2 fold change was -0.015. DNAH11 (UniProt Q96DT5) was tested, and the log2 fold change was 0.037. Target EXOSC10 (UniProt Q01780) has a log2 fold change of 0.097. For CYBA (UniProt P13498), the log2 fold change was 0.01. Work on FADS1, A0A0A0MR51 yielded a log2 fold change of 0. Work on FAM117A (UniProt Q9C073) yielded a log2 fold change of 0.017. EEF1AKNMT (UniProt Q8N6R0) was tested, and the log2 fold change was 0.077. CYP51A1 (UniProt Q16850) showed a log2 fold change of 0.156. In the case of FAM83D (UniProt Q9H4H8), the log2 fold change is reported as -0.009. In the case of DNTTIP2 (UniProt Q5QJE6), the log2 fold change is reported as 0.129. Work on EED, A0A5F9ZI63 yielded a log2 fold change of 0.028.
